# Measured values as given in PubChem BioAssay (NCI).
# Compounds without any hit were thinned out: in the full panel of roughly 83,000, 20% have a hit.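 Plates (96-well) were seeded with cells, treated with compound at one concentration, and incubated for 48 hours before percent growth was determined.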 Unmarked numbers belong to inactive results. Calls of active or inactive are those of the source. Rule for the calls: active = growth percent below 10; inactive = the rest.
# How the values were obtained:
# Assay in all cases: NCI-60 one-dose screen, 48 h (100 = growth as untreated, 0 = no growth, -100 = all killed)
# Settings in all cases: 10 µM unless noted
# NCI-H23 lung = system: NCI-H23 lung
# NCI-H226 lung = system: NCI-H226 lung
# NCI-H322M lung = system: NCI-H322M lung
# HOP-62 NSCLC = system: HOP-62 NSCLC
# NCI-H460 lung = system: NCI-H460 lung
# HOP-92 NSCLC = system: HOP-92 NSCLC
# NCI-H522 lung = system: NCI-H522 lung
# A549/ATCC NSCLC = system: A549/ATCC NSCLC
# 786-0 renal = system: 786-0 renal
# COLO 205 colon = system: COLO 205 colon
# DU-145 prostate = system: DU-145 prostate
# K-562 leukemia = system: K-562 leukemia
# MALME-3M melanoma = system: MALME-3M melanoma
# MDA-MB-231 breast = system: MDA-MB-231 breast
# RXF 393 renal = system: RXF 393 renal
# SF-268 CNS = system: SF-268 CNS
# SF-295 CNS = system: SF-295 CNS
# SF-539 CNS = system: SF-539 CNS
# UACC-257 melanoma = system: UACC-257 melanoma
# M14 melanoma = system: M14 melanoma
Compound,growth (NCI-H23 lung),growth (NCI-H226 lung),growth (NCI-H322M lung),growth (HOP-62 NSCLC),growth (NCI-H460 lung),growth (HOP-92 NSCLC),growth (NCI-H522 lung),growth (A549/ATCC NSCLC),growth (786-0 renal),growth (COLO 205 colon),growth (DU-145 prostate),growth (K-562 leukemia),growth (MALME-3M melanoma),growth (MDA-MB-231 breast),growth (RXF 393 renal),growth (SF-268 CNS),growth (SF-295 CNS),growth (SF-539 CNS),growth (UACC-257 melanoma),growth (M14 melanoma)
COc1ccc(Nc2ncc(Br)c(NCCCNC(=O)c3cccs3)n2)cc1,39.2%,33.1%,56.5%,22.6%,25.1%,30%,61.3%,42.9%,34.3%,33.2%,35.6%,28%,55.4%,31.2%,-26.7% (active),13.2%,52.4%,14.8%,105%,50.2%
NS(=O)(=O)c1ccc(N=Nc2c(O)n(Cc3ccccc3)c3ccc(Cl)cc23)cc1,91.2%,34.1%,84%,64.3%,64.9%,97.8%,69.1%,82.9%,48%,94.3%,87.3%,82.4%,70.5%,75.9%,45.5%,65.2%,93.7%,61.5%,92.1%,88.1%
Cn1ccnc1C(=O)/C=C/c1ccc(C(=O)Nc2ccc(Cl)cc2)cc1,-18.7% (active),16.8%,0.414% (active),-4.38% (active),-28.7% (active),17%,-5.14% (active),6.96% (active),-78.8% (active),1.1% (active),10.9%,2.13% (active),51.5%,1.85% (active),-57.1% (active),0.451% (active),27.3%,-73.4% (active),51.6%,6.17% (active)
CN(C)c1ccc(C(=O)OCCCCCCl)cc1,90.7%,99%,85.4%,91.8%,104%,89.3%,89.2%,100%,95.3%,110%,96.4%,106%,89%,87.4%,102%,94%,98.9%,96.1%,109%,95.3%
COc1ccc(C/C(C)=C(\c2ccc(Cl)cc2)c2ccc(OCCN3CCCCC3)cc2)cc1,91.9%,86.5%,96.7%,102%,101%,87.9%,87.3%,98.1%,93.8%,95.3%,110%,67.3%,106%,93.3%,85.1%,99.6%,101%,93.6%,104%,93.3%
CSc1nc(N)c(NS(=O)(=O)c2ccc(C(C)=O)cc2)c(=O)[nH]1,95.5%,103%,100%,105%,103%,103%,99.6%,102%,78.9%,98.6%,110%,96%,100%,104%,96.9%,99.9%,97.3%,112%,105%,89.3%
O=C(CN1CCOCC1)Nc1nc(-c2cc3ccccc3oc2=O)cs1,111%,88.2%,100%,96.9%,103%,90.7%,98.7%,105%,103%,120%,106%,96.3%,102%,93.6%,109%,90.1%,101%,97.6%,106%,101%
CN(C)S(=O)(=O)c1cccc(C(=O)Nc2nc(-c3ccc(F)c(F)c3)cs2)c1,45.7%,46.7%,106%,99.5%,49.4%,67.1%,25.2%,60.1%,64.9%,103%,70.7%,39.4%,90.9%,69.4%,55.1%,88.9%,49.3%,66.4%,42.5%,60.8%
CCSc1nc2scc(C)c2c(=O)[nH]1,95.1%,99.2%,104%,106%,102%,101%,94.6%,99.2%,94%,111%,105%,99.9%,106%,104%,112%,100%,99.2%,99.2%,105%,107%
CN(C)CCNC(=O)c1cc2c3cc(Cl)ccc3[nH]c2c2ncccc12,32.5%,25%,31.4%,24.4%,-0.295% (active),2.92% (active),21.2%,9.53% (active),11.4%,-17.9% (active),7.58% (active),-25.1% (active),-29.9% (active),30.3%,15.5%,13.5%,22.1%,5.06% (active),18.4%,-81% (active)
CC(C)(C)[Si](C)(C)OC1[C@@H](CNC(=O)NC(=O)NC(N)=O)O[C@@H](n2cnc3c(NC(=O)Nc4ccccc4)ncnc32)[C@H]1O[Si](C)(C)C(C)(C)C (stereo not given in full),75.4%,69.4%,87.1%,71%,27.4%,92%,43.3%,44.1%,90.9%,54.3%,58.9%,66.3%,79%,83.7%,71.6%,66.4%,73.1%,95.4%,94%,68%
Cc1cc(C)c2c(c1)N(C)c1ncnc(-n3cnc4cc(C)ccc43)c1CC2C (stereo not given),37.9%,49.9%,48.5%,31.8%,7.26% (active),38.3%,-0.316% (active),26.2%,22.8%,0.292% (active),14.2%,7.57% (active),45.2%,36.8%,-24.8% (active),40.4%,1.91% (active),6.25% (active),45.3%,5.2% (active)
CCn1cc(C(=O)NNC(=S)Nc2ccc(C)cc2)c(=O)c2ccc(C)nc21,102%,90.1%,80.4%,108%,101%,95.1%,97.3%,91.6%,102%,116%,108%,99%,103%,93.5%,104%,103%,102%,102%,94%,113%
O=C1NC(=O)C(Cc2ccc(OCc3ccc(-c4ccc(Cl)cc4Cl)cc3)cc2)S1 (stereo not given),46.9%,74.5%,90.8%,66.4%,58.5%,53.7%,26.8%,39.4%,63.8%,90.4%,78.9%,23.5%,49.9%,71%,76.1%,51.8%,45%,56.2%,55.7%,47.5%
COC(=O)c1cc(N=C2NC(=O)/C(=C/C=C/c3ccccc3)S2)ccc1O,37.2%,37.5%,47.2%,44.5%,12.1%,34.3%,19.4%,30.8%,20.4%,9.95% (active),16.8%,14.4%,65.3%,54.7%,-12.8% (active),61.7%,20.3%,12.4%,70.9%,11.3%
CCN1C(=S)N(c2ccccc2)C2NC(=S)N(/N=C/C=C/c3ccccc3OC)C21 (stereo not given),32.7%,58%,45.6%,36.9%,3.12% (active),53.5%,-15.5% (active),11.4%,29.4%,-2.82% (active),7.01% (active),8.73% (active),54.1%,10.5%,26.3%,54.5%,13.7%,-18.3% (active),43.2%,3.35% (active)
